The text below walks through data of paper PMC8384837, “Expanding the binding specificity for RNA recognition by a PUF domain”.

Common to all, as to assay: yeast three-hybrid, YBZ-1, SC-Leu-His + 0.5 mM 3-AT, 4 days
What all share (conditions): tags: N-Gal4 AD-HA kept; label: inside an RPR1-promoter hybrid RNA with tandem MS2 sites; ssRNA

One test addresses PUM1 PUF domain R7-KRL (Homo sapiens, UniProt Q14671 828-1176, S1079K;N1080R;E1083L). An outline of the steps: (§1)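 Repeat regions from input (SC-Leu) and selection (SC-Leu-His + 0.5 mM 3-AT) plates were PCR-amplified and Illumina-sequenced after four days of growth. The cells were strain YBZ-1 with a LexA–MS2 coat fusion and a HIS3 reporter, co-expressing Pumilio-1 PUF domain libraries and matching RNA elements from a centromeric plasmid. The interaction score is the log change in variant frequency from input to selection, taken in log2 with a pseudocount of 1 for absent variants.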

The target of another test is PUM1 PUF domain R3-RVA (Homo sapiens, UniProt Q14671 828-1176, C935R;R936V;Q939A). An outline of the steps:
as §1

In a further test the target is PUM1 PUF domain R3-VYW (Homo sapiens, UniProt Q14671 828-1176, C935V;R936Y;Q939W). An outline of the steps: as §1
In another test the target is PUM1 PUF domain R8-TYK (Homo sapiens, UniProt Q14671 828-1176, N1122T;Q1126K). An outline of the steps:
as §1

Chain of PUM1 PUF domain R8-TYK (Q14671 828-1176 N1122T/Q1126K): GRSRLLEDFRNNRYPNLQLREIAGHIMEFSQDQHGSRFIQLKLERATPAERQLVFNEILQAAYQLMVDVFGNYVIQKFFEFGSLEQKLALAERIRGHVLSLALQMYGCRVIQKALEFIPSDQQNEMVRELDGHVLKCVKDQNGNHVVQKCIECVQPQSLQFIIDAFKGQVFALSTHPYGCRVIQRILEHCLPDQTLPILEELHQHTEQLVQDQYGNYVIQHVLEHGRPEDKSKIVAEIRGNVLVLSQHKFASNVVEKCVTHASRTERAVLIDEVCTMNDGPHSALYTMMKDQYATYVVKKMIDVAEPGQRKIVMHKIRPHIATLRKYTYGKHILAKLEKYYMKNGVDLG

Turning to “GGCUAGAACUAGUGGAUCCCCCGGCGCCCGGCGGCUCGAGCCCGGGUAAGUCUAAAUAGUCUGCAUGCCGCCGGGCGCCAUGCCUGCAGGUCGACUCUAGAAAACAUG”, the binding signal with PUM1 PUF domain R7-KRL was 5.65 log2 enrichment (interaction score).
For the sequence “GGCUAGAACUAGUGGAUCCCCCGGCGCCCGGCGGCUCGAGCCCGGGUAAGUGUAAUUAGUCUGCAUGCCGCCGGGCGCCAUGCCUGCAGGUCGACUCUAGAAAACAUG”, the binding signal with PUM1 PUF domain R3-RVA is 2.31 log2 enrichment (interaction score); in the test with PUM1 PUF domain R3-VYW, 4.86 log2 enrichment (interaction score).
For “GGCUAGAACUAGUGGAUCCCCCGGCGCCCGGCGGCUCGAGCCCGGGUAAGCGUAAAUAGUCUGCAUGCCGCCGGGCGCCAUGCCUGCAGGUCGACUCUAGAAAACAUG”, the binding signal with PUM1 PUF domain R8-TYK is 2.07 log2 enrichment (interaction score).
